Compound activity deposited in PubChem by several laboratories.
GluA2 TARP mod: GluA2-stargazin AMPA receptor complex modulation; O88602+P19491; HEK293 GluA2+stargazin, membrane potential dye (FDSS), glutamate EC50; hits were called plate by plate, in both directions; calls only at 30 µM; 3.5% of 40,000 active; AID 1259245;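 active means any of four per-well response measures lying three or more SD from its plate-wide compound average, in either direction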
GIRK2 act: Activates human GIRK2-containing potassium channels; P48051; 34,000 tested, under 10 active; HEK293 GIRK2/NPY4 cells, thallium flux fluorescence; AID 1259324; activation (% efficacy), % for hits at 37.5 µM;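 active means primary screen hit, no activity in plain HEK293 cells, and in GIRK2-only cells above 5% efficacy rising with concentration; inactive means the rest, including fluorescent compounds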;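 further: efficacy is normalized control-subtracted fluorescence 15 s after thallium addition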
* marks the source's active call; other numbers are inactive results; i = inactive; · = not tested or not shown; + = active, no number. The full list was thinned out, with hits kept by preference.

SMILES	GluA2 TARP mod	GIRK2 act
COC(=O)c1cc(OC)c(OC)cc1NC(=O)c1nnn(-c2ccccc2)c1C	i	i
O=S(=O)(c1ccccc1F)N1CCN(c2ccc3nnc(-c4ccco4)n3n2)CC1	+	i
O=C(c1nc(-c2cnccn2)no1)N(C1CCCCC1)C1CCCCC1	i	i
CCOC(=O)N1CCc2nc(NC(=O)c3ccc([N+](=O)[O-])s3)sc2C1	+	·
Cc1ccc(-c2ccc(SCC(=O)Nc3nc(C)cs3)nn2)c(C)c1	i	i
CN1CCN(C(CNC(=O)C(=O)Nc2ccccc2F)c2cccn2C)CC1 (centres undefined)	i	i
CC(=O)N1CCc2c(sc(NC(=O)c3ccccc3)c2-c2nc3ccccc3s2)C1	i	·
CSc1ccccc1CN1CCC(CNC(=O)c2ccc(Cl)s2)CC1	i	i
O=c1nc(SCc2ccc([N+](=O)[O-])cc2)c2c(n1CC1CCCO1)CCC2 (centres undefined)	i	i
Cc1c(Cl)cccc1S(=O)(=O)N1CCC(Cn2c(C)nc3ccccc32)CC1	+	i
CCC(=O)Nc1sc2c(c1-c1nc3ccccc3s1)CCN(C(C)C)C2	i	·
COc1ccccc1CNC(=O)CSc1ccc(NC(=O)c2ccco2)nn1	i	i
COc1ccc(C)cc1S(=O)(=O)NCC1CCN(Cc2cccs2)CC1	·	i
CCOc1cc(C(=O)Nc2nnc(-c3cc(C)n(C)n3)o2)cc(OCC)c1OCC	+	i
COc1ncccc1C(=O)Nc1onc2c1CSC2	+	i
CC1Cc2cc(-c3cc(CC(=O)NCC4CCCO4)no3)ccc2O1 (centres undefined)	i	i
O=C(c1cnccn1)N1CCCSCC1CN1CCOCC1 (centres undefined)	·	i
COCCN=Cc1c(NCCOC)nc2ccccn2c1=O	+	i
CCOC(=O)N1CCc2c(sc(NC(=O)c3ccnn3CC)c2C(=O)OC)C1	+	i
O=C(NCC1CCN(C(=O)c2cc3ccccc3o2)CC1)c1cc(Cl)ccc1Cl	i	i
CCn1nnc2c(=O)n(CC(=O)Nc3cc(C)on3)cnc21	i	i
COc1ccc(-n2nnc3c(N4CCN(C(=O)c5cccc6ccccc56)CC4)ncnc32)cc1	+	·
CSc1ncccc1C(=O)N1CCC(CNC(=O)C2(c3ccc(Cl)cc3)CCCC2)CC1	+	i
Cc1ccc(C(CNC(=O)C(=O)NCc2ccc(Cl)cc2)N2CCOCC2)cc1 (centres undefined)	i	i
COc1ccc(S(=O)(=O)NCC#CCN(C(C)C)C(C)C)cc1OC	i	·
SMILES	GluA2 TARP mod	GIRK2 act
COCCn1c(-c2ccc([N+](=O)[O-])cc2)nc2sc3ccccc3c(=O)c2c1=O	+	i
CN1CCOc2ccc(NC(=O)c3ccno3)cc2C1=O	i	i
Cc1cc2c(cc1C)NC(CC(=O)NCC(C)C)C(=O)N2 (centres undefined)	i	·
O=C(Cn1c2c(c(=O)n(C3CCCCC3)c1=O)CCC2)NCc1ccc2c(c1)OCO2	i	i
COc1ccc(Cl)cc1NC(=O)CCN1C(=O)c2ccccc2S1(=O)=O	i	·
CN1C=CC=C/C1=C(/C#N)c1nc(-c2ccccc2)cs1	+	i
COc1ccc(-c2ccc(N3CCC(C(=O)NC4CC4)CC3)nn2)cc1	+	i
CC(C)C(=O)NCCCn1nc(-c2ccco2)ccc1=O	i	i
COc1ccc(-c2cn(-c3ccc(Br)cc3)c(=O)[nH]2)cc1OC	i	i
O=C(Cc1ccc(NS(=O)(=O)C2CCCCC2)cc1)NCc1cccs1	i	i
CCCCN1CC(c2nc3ccccc3n2CCOc2ccccc2OC)CC1=O (centres undefined)	+	·
Cc1ccc(Nc2ccc(NC(=O)c3ccc4c(c3)OCO4)cc2)nn1	i	i
Cn1c(=O)c2cc(C(=O)NCCc3ccc(S(N)(=O)=O)cc3)sc2n(C)c1=O	+	i
Cc1ccc(N2CCN(S(=O)(=O)c3ccc(F)c(C)c3)CC2)cc1C	i	·
O=C(NCCc1csc(-c2cccc(F)c2)n1)C(=O)NCc1cccs1	i	i
COc1cccc2sc(NC(=O)c3ccc(S(=O)(=O)N(C)C4CCCC4)cc3)nc12	+	i
O=C(NCc1cccnc1)C1CCN(c2ccc(-c3ccc(Cl)cc3)nn2)CC1	i	i
Cc1cc(C)c2c(n1)nn1c(N3CCN(CCOc4ccc(Cl)cc4)CC3)cc(C)nc21	i	·
COc1cc(OC)cc(C(=O)N2CCN(c3ccc(-c4ccncc4)nn3)CC2)c1	+	i
O=C1NC2(CCN(Cc3ccc(Cl)cc3)CC2)C(=O)N1Cc1ccccc1	i	i
COc1ccccc1-n1c(C)cn2c3c(=O)n(CC(N)=O)c(=O)n(C)c3nc12	i	·
CN1C(=O)Cc2cc(NC(=O)c3ccno3)ccc21	+	i
COc1cccc(OCC(=O)Nc2ccc(N3CCCCC3=O)c(OC)c2)c1	i	i
CCOCCn1c(=O)c2c(nc3n(-c4ccc(C(=O)OCC)cc4)c(C)c(C)n23)n(C)c1=O	i	·
O=C(CCc1ccccc1)Nc1ccc2c(c1)CN(S(=O)(=O)c1ccccc1)CC2	i	i
SMILES	GluA2 TARP mod	GIRK2 act
Cc1nnsc1C(=O)NCC1CCN(c2ncccn2)CC1	i	i
COc1ccc(-c2c(NC(=O)c3cccs3)n(-c3ccc(C)c(C)c3)nc(C)c2=O)cc1	i	i
COC(=O)C1=C(C)NC(=O)NC1c1ccccc1OCc1ccccc1 (centres undefined)	i	·
COc1ccc(OC)c(S(=O)(=O)Nc2ccc3c(c2)CCCN3S(=O)(=O)c2ccccc2)c1	i	·
Cc1cccc(C)c1N1CCN(C(=O)c2ccc3c(c2)OCO3)CC1	+	·
CCOC(=O)CCC(=O)Nc1cccc(N2CCCC2=O)c1	i	i
O=C(Nc1ccc2ncsc2c1)c1cccc([N+](=O)[O-])c1	+	i
COC(=O)c1ccc2c(=O)n(CCC(=O)N3CCC(Cc4ccccc4)CC3)c(=S)[nH]c2c1	i	i
Cc1c(Cl)cccc1S(=O)(=O)NCC(O)(c1ccccc1)C(F)(F)F (centres undefined)	+	i
Cc1cc(NC(=O)C(=O)NCC2CCN(Cc3cc(C)oc3C)CC2)no1	i	i
COc1ccc(S(=O)(=O)/N=C2/C=C(Nc3ccc(C)cc3)C(=O)c3ccccc32)cc1	+	·
COc1cc(C)c(C)cc1S(=O)(=O)NCC(O)(c1cccs1)C1CC1 (centres undefined)	i	i
COC(=O)c1scc(-c2ccccc2)c1S(=O)(=O)N1CCN(c2ncccn2)CC1	i	·
O=C(NCc1ccsc1)C1CC1	i	i
O=C(Nc1nc2ccccc2s1)c1ccc(=O)n(Cc2cccc([N+](=O)[O-])c2)c1	i	i
CCC(CC)C(=O)N1CCN(c2ncnc3c2nnn3-c2cccc(OC)c2)CC1	+	·
COc1ccc(S(=O)(=O)CCCC(=O)Nc2nc3ccc4sc(C)nc4c3s2)cc1	i	i
Cc1ccc(C(CNC(=O)COc2ccc3ccccc3c2)N2CCOCC2)cc1 (centres undefined)	+	i
Cc1cc(NC(=O)c2ccc([N+](=O)[O-])c(C)c2)ccc1N1CCCCC1=O	i	i
O=C(NC(c1ccccc1)c1ccccc1)c1ccc(S(=O)(=O)NCc2ccco2)o1	+	i
